Measurements reported in PubChem BioAssay (Tox21).
Unmarked numbers belong to inactive results. Results filed as inconclusive are left out. Where a call stands in place of a potency, no number is given. Active and inactive are the calls of the source. Unless noted, calls follow the shape of the full dose curve.

Legend:
[1] = Nuclear factor erythroid 2-related factor 2/antioxidant responsive element (Nrf2/ARE) small molecule agonists: qHTS cell viability counter screen in human keratinocytes (AID 1919968; active = well fitted curve in the direction sought with a large enough effect in the repeat runs; an effect the other way counts as inactive or inconclusive; also: nearly all actives have a fitted effect of over 55% in size; also: potency is read from the fitted curve at half-maximal effect)
Outline: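 CellTiter-Fluor fluorescence, read 1 h after reagent, gave viability in the same wells as the ARE-luciferase assay. KeratinoSens cells (1,500/well) had 23 h compound exposure at 37 C/5% CO2 following 5 h plating.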

[2] = Nuclear factor erythroid 2-related factor 2/antioxidant responsive element (Nrf2/ARE) small molecule agonists: luciferase reporter gene qHTS assay in human keratinocytes (AID 1919969); also: nearly all actives have a fitted effect of over 35% in size
[3] = target: Gonadotropin-releasing hormone receptor (Homo sapiens) (UniProt P30968); test: Human gonadotropin-releasing hormone receptor (GnRHR) small molecule agonists, calcium flux assay in GnRHR-HEK293 cells (AID 1920063); also: nearly all actives have a fitted effect of over 35% in size
Chain of Gonadotropin-releasing hormone receptor (Homo sapiens) (P30968 whole entry, looked up): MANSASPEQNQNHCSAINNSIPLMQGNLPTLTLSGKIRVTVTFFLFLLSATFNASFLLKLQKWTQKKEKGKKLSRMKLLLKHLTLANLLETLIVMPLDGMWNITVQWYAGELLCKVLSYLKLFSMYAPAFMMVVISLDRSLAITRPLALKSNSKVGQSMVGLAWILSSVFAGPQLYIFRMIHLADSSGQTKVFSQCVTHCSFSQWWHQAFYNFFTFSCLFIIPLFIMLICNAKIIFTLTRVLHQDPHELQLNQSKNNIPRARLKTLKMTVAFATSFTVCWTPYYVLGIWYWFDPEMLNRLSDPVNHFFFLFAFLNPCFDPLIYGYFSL
Outline: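 Agonist mode: compounds at 15 concentrations, in triplicate, went onto calcium dye-loaded GnRHR-HEK293 cells. Intracellular calcium was then followed as 480/540 nm fluorescence at 1 s intervals over 3 min.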

[4] = target: KiSS-1 receptor (Homo sapiens) (UniProt Q969F8); test: Human kisspeptin (KISS1R) small molecule agonists, calcium flux assay in KISS1R-HEK293 cells (AID 1920064; active = well fitted curve in the direction sought with a large enough effect in the repeat runs; an effect the other way counts as inactive or inconclusive)
Chain of KiSS-1 receptor (Homo sapiens) (Q969F8 whole entry, looked up): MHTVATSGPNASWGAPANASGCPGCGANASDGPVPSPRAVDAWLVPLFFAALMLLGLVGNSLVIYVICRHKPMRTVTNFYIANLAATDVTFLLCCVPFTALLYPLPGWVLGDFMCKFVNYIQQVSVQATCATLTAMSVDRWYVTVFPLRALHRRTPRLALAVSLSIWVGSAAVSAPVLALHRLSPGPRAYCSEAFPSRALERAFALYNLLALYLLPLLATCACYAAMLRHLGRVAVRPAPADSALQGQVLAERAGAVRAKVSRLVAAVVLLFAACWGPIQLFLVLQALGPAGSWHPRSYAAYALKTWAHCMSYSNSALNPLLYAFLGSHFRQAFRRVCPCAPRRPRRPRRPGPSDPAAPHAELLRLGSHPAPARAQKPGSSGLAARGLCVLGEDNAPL
Outline: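 Agonist mode: intracellular calcium rise tracked at 1 s intervals over 3 min (480/540 nm) immediately after compound addition to dye-loaded KISS1R-HEK293 stable cells. Each compound tested at 15 concentrations in triplicate.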

[5] = G protein-coupled receptor (GPCR) small molecule agonists, calcium flux assay: HEK293 wild type cell line counter screen (AID 1920065)
Outline: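 Calcium flux counter screen: compound added in agonist mode at 15 concentrations in triplicate to dye-loaded parental HEK293 cells. Fluorescence (480/540) read kinetically for 3 min; ATP served as positive control.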

[6] = p53 small molecule agonists, cell-based qHTS assay with human liver microsomes: qHTS cell viability counter screen (AID 1963579); also: nearly all actives have a fitted effect of over 45% in size; also: potency is read from the fitted curve at half-maximal effect
Outline: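 Seed p53RE-bla cells at 4,000 per well; incubate 5 h at 37 C; add compound, human liver microsomes and NADPH; incubate 16 h at 37 C; add CellTiter-Glo; after 30 min at room temperature, read luminescence.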

[7] = p53 small molecule agonists, cell-based qHTS assay with rat liver microsomes: qHTS cell viability counter screen (AID 1963580); also: nearly all actives have a fitted effect of over 45% in size; also: potency is read from the fitted curve at half-maximal effect
Outline: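 Rat liver microsome (0.5 mg/mL final) and NADPH (0.5 mg/mL final) co-incubation with compounds for 16 h at 37 C on HCT-116 p53RE-bla cells; cytotoxicity taken from intracellular ATP luminescence.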

[8] = p53 small molecule agonists, cell-based qHTS assay: qHTS cell viability counter screen (AID 1963581); also: nearly all actives have a fitted effect of over 45% in size; also: potency is read from the fitted curve at half-maximal effect
Outline: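 Counter screen read by CellTiter-Glo luminescence (ATP content, 30 min at room temperature), run in the same wells as the beta-lactamase reporter read. HCT-116 p53RE-bla cells saw compounds for 16 h at 37 C.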

[9] = p53 small molecule agonists, cell-based qHTS assay (AID 1963582; active = well fitted activation curve with a large enough effect in the signal ratio in the repeat runs, not every such curve was filed as active; the % refers to the signal ratio; also: potency is read from the fitted curve at half-maximal effect)
Outline: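 Read-out is beta-lactamase FRET fluorescence after 2 h at room temperature with LiveBLAzer B/G substrate. p53 response element-bla cells were treated 16 h at 37 C with compounds in DMSO, added 5 h after seeding.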

[10] = target: 5-hydroxytryptamine receptor 2A (Homo sapiens) (UniProt P28223); test: 5-hydroxytryptamine receptor 2A (HTR2A) small molecule antagonists, cell-based qHTS assay (AID 1963586); also: nearly all actives have a fitted effect of over 45% in size; also: potency is read from the fitted curve at half-maximal effect
Chain of 5-hydroxytryptamine receptor 2A (Homo sapiens) (P28223 whole entry, looked up): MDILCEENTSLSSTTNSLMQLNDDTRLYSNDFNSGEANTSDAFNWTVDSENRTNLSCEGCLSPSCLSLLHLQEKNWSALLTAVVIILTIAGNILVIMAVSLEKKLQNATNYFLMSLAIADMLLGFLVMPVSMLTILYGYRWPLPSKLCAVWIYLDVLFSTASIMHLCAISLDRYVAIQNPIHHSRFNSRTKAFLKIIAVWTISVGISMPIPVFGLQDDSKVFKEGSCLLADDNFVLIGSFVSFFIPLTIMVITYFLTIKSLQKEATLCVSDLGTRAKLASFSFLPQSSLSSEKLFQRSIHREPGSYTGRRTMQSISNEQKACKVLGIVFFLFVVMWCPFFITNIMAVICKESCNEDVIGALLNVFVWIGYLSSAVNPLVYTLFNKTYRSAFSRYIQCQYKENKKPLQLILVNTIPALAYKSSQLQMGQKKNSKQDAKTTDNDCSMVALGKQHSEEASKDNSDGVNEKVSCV
Outline: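 CHO cells stably expressing human HTR2A were plated for 18 h at 37 C, then loaded with calcium dye for 1 h. Compounds were preincubated 5 min at room temperature before DOI (4 nM solution) was added. Kinetic fluorescence was read for 3 min.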

[11] = target: 5-hydroxytryptamine receptor 2A (Homo sapiens) (UniProt P28223); test: 5-hydroxytryptamine receptor 2A (HTR2A) small molecule agonists, cell-based qHTS assay (AID 1963587); also: nearly all actives have a fitted effect of over 30% in size; also: potency is read from the fitted curve at half-maximal effect
Outline: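 Kinetic calcium-flux fluorescence (2 min, 1 sec intervals) after compound addition in agonist mode. HTR2A-CHO cells were cultured 18 h, then dye-loaded 1 h at 37 C.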

[12] = target: Muscarinic acetylcholine receptor M1 (Homo sapiens) (UniProt P11229); test: Cholinergic receptor muscarinic 1 (CHRM1) small molecule antagonists, cell-based qHTS assay (AID 1963588); also: nearly all actives have a fitted effect of over 40% in size; also: potency is read from the fitted curve at half-maximal effect
Chain of Muscarinic acetylcholine receptor M1 (Homo sapiens) (P11229 whole entry, looked up): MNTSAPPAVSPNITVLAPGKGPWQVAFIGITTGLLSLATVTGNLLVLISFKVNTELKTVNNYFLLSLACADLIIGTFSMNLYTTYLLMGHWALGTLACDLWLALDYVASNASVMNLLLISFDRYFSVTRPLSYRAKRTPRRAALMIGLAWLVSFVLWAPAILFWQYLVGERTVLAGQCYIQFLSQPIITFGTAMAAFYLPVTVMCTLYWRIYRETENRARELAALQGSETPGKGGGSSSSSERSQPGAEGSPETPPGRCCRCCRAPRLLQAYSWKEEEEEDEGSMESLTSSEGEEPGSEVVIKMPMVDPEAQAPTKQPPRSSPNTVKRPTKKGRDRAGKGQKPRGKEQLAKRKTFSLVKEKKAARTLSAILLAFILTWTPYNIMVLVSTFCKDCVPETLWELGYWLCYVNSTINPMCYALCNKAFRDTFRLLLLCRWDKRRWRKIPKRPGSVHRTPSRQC
Outline: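 Compounds were tested at 15 concentrations in three independent runs. Dye-loaded CHRM1-CHO cells were exposed 5 min at room temperature before stimulation by acetylcholine added at 50nM. Intracellular calcium was read kinetically on FDSS for 3 min.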

[13] = target: Muscarinic acetylcholine receptor M1 (Homo sapiens) (UniProt P11229); test: Cholinergic receptor muscarinic 1 (CHRM1) small molecule agonists, cell-based qHTS assay (AID 1963589); also: nearly all actives have a fitted effect of over 35% in size
Outline: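 Agonist-mode calcium-flux screen: compounds at 15 concentrations, three independent runs, were pin-transferred onto dye-loaded human CHRM1-CHO cells. Fluorescence was then recorded kinetically every second over minutes.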

[14] = cAMP Responsive Elements (CRE) small molecule agonists, cell-based qHTS assay (AID 1963590); also: potency is read from the fitted curve at half-maximal effect
Outline: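 Agonist mode: compound added to CRE-bla HEK 293T cells (2,000/well, 18 h after plating) for 3 h at 37 C/5% CO2. Reporter activity detected via FRET beta-lactamase substrate, 2 h room-temperature loading.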

[15] = cAMP Responsive Elements (CRE) small molecule antagonists, cell-based qHTS assay (AID 1963591; active = well fitted inhibition curve with a large enough effect in the signal ratio in the repeat runs, not every such curve was filed as active; the % refers to the signal ratio)
Outline: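 Antagonist mode: compounds are added alongside the adenylyl cyclase activator NKH477 (0.25 uM final) to CRE-bla HEK293T cells for 3 h. LiveBLAzer FRET substrate, 2 h at room temperature, reports bla expression.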

[16] = target: Beta-2 adrenergic receptor (Homo sapiens) (UniProt P07550); test: Adrenergic beta2 receptor (ADRB2) small molecule antagonists, cell-based qHTS assay (AID 1963592); also: nearly all actives have a fitted effect of over 50% in size; also: potency is read from the fitted curve at half-maximal effect
Chain of Beta-2 adrenergic receptor (Homo sapiens) (P07550 whole entry, looked up): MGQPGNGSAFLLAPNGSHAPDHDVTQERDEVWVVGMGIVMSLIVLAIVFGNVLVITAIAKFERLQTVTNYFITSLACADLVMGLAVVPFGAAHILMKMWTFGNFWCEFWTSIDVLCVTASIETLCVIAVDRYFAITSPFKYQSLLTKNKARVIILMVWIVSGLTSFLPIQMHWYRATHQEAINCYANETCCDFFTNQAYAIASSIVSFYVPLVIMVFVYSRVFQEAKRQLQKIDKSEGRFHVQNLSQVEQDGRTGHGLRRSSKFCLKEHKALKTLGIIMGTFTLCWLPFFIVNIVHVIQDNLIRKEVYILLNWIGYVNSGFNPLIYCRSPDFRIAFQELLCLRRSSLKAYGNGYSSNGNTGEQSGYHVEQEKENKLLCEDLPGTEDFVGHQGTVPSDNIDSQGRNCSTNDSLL
Outline: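 Assay format: CHO-ADRB2 cells, 18-20hr seeding at 37C/5% CO2, then compound plus 1nM isoproterenol agonist mix for 0.5hr RT. Homogeneous time-resolved fluorescence cAMP detection after 1hr, expressed as 665/615 nm ratio.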

[17] = target: Beta-2 adrenergic receptor (Homo sapiens) (UniProt P07550); test: Adrenergic beta2 receptor (ADRB2) small molecule agonists, cell-based qHTS assay (AID 1963593);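 also: CHO cells stably overexpressing human ADRB2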
Outline: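 CHO cells stably over-expressing ADRB2 were plated overnight at 37C, then dosed with compounds plus a stimulation mix containing 100uM IBMX and 25uM Ro-20-1724 for 0.5hr at room temperature. cAMP was measured by HTRF competition, 1hr.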

[18] = target: D(2) dopamine receptor (Homo sapiens) (UniProt P14416); test: Dopamine D2 receptor (DRD2) small molecule agonists, cell-based qHTS assay (AID 1963594); also: nearly all actives have a fitted effect of over 35% in size
Chain of D(2) dopamine receptor (Homo sapiens) (P14416 whole entry, looked up): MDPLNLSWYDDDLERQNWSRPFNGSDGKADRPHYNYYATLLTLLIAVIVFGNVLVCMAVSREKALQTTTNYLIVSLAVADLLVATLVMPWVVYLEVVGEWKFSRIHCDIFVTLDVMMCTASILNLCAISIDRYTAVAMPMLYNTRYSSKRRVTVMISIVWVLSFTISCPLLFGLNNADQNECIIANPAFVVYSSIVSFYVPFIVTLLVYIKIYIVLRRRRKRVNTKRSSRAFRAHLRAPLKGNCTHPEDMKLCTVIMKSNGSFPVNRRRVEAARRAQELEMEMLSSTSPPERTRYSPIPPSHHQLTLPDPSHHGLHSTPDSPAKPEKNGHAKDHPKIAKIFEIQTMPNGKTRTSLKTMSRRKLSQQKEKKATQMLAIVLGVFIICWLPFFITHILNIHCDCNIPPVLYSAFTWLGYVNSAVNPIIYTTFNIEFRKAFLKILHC
Outline: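 cAMP accumulation in DRD2-HEK293 cells measured by HTRF after 1 h detection; compounds added 10 min before NKH477 (200nM […]) forskolin-analogue stimulation, 30 min at room temperature, with Ro20-1724 present at 0.1 mM final.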

[19] = target: D(2) dopamine receptor (Homo sapiens) (UniProt P14416); test: Dopamine D2 receptor (DRD2) small molecule antagonists, cell-based qHTS assay (AID 1963595; active = well fitted inhibition curve with a large enough effect in the signal ratio in the repeat runs, with a control signal flat; the % refers to the signal ratio; also: potency is read from the fitted curve at half-maximal effect)
Outline: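 HTRF cAMP read-out at 665 and 620 nm emission (340 nm excitation). Antagonist mode: compounds were tested against 12 nM quinpirole in DRD2-HEK293 cells, with 200 nM NKH477 raising cAMP and 0.1 mM Ro20-1724 blocking its breakdown.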

[20] = p53 small molecule agonists, cell-based qHTS assay with rat liver microsomes (AID 1963578)
Outline: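 Fluorescence from a beta-lactamase reporter under a p53 response element was measured after cells had been incubated 16 h at 37 C with test compound and rat liver microsomes plus NADPH (0.5 mg/mL final each).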

Compound	Potency [1]	Potency [2]	Potency [3]	Potency [4]	Potency [5]	Potency [6]	Potency [7]	Potency [8]	Potency [9]	Potency [10]	Potency [11]	Potency [12]	Potency [13]	Potency [14]	Potency [15]	Potency [16]	Potency [17]	Potency [18]	Potency [19]	Potency [20]
Cc1cc2c(cc1CC(=O)c1sccc1S(=O)(=O)Nc1onc(C)c1Cl)OCO2	4.22 µM (active)	inactive	inactive	inactive	inactive	inactive	inactive	inactive	inactive	inactive	inactive	inactive	inactive	inactive	inactive	inactive	inactive	inactive	inactive	
O=C(O)COC(=O)Cc1ccccc1Nc1c(Cl)cccc1Cl	inactive	inactive	inactive	inactive	inactive	inactive		inactive						inactive	inactive	inactive	inactive	inactive	inactive	inactive
O=C=NC1CCC(CC2CCC(N=C=O)CC2)CC1 (stereo not drawn)	12.2 µM (active)	inactive	inactive	inactive	inactive	inactive	inactive	inactive	inactive	2.98 µM (active)	1.95 µM (active)	4.21 µM (active)	inactive	inactive	inactive	inactive	inactive	inactive		
Cc1ccc(C=O)cc1C	inactive	inactive	inactive	inactive	inactive	inactive	inactive	inactive	inactive	inactive	inactive	inactive	inactive	inactive		inactive			inactive	
Clc1ccc(Nc2nnc(Cc3ccncc3)c3ccccc23)cc1	inactive	inactive	inactive	inactive	inactive		inactive	inactive	inactive	18.3 µM (active)	inactive		inactive	inactive	inactive	inactive			inactive	inactive
CCN(Cc1cccnc1)C(=O)c1cccc(Cl)c1[C@]1(C)C(=O)N(Cc2ccc(OC)cc2OC)c2ccc(Cl)cc21	inactive	inactive	inactive	inactive	inactive		inactive				inactive		inactive			inactive		inactive		inactive
NC(=O)Cn1c(=O)cc(CCN2CCN(c3nccc4sccc34)CC2)c2ccc(F)cc21	inactive	inactive	inactive	inactive	inactive		inactive	inactive	inactive		inactive	23.7 µM (active)	inactive					inactive	inactive	inactive
Nc1ncn([C@H]2C[C@H](O)[C@@H](CO)O2)c(=O)n1	inactive	inactive	inactive	inactive	inactive	inactive	inactive	inactive		inactive	inactive	inactive	inactive	inactive	inactive	inactive	inactive	inactive		
COc1ccccc1N1CCN(CC(O)COc2cccc3ccccc23)CC1 (stereo not drawn)	inactive	inactive	inactive	inactive	inactive			inactive	inactive		inactive	inactive	inactive	inactive		2.11 µM (active)			33.5 µM (active)	inactive
CCC(=O)OCCC(C)CCC=C(C)C (stereo not drawn)	inactive	inactive	inactive	inactive	inactive	inactive	inactive	inactive	inactive		inactive	inactive	inactive	inactive	inactive	inactive		inactive	inactive	
CC(=O)/C(C)=C/C1C(C)=CCCC1(C)C (stereo not drawn)	inactive	inactive	inactive	inactive	inactive		inactive	inactive		inactive		inactive	inactive	inactive	inactive	inactive		inactive		inactive
O=C(c1ccc(O)c(O)c1)c1ccc(O)cc1O	inactive	inactive	inactive	inactive	inactive	inactive	inactive	inactive		47.1 µM (active)	inactive	inactive								
CC(=O)Oc1cccc(C)c1	inactive	inactive	inactive	inactive	inactive		inactive	inactive		inactive	inactive	inactive	inactive	inactive	inactive	inactive	inactive	inactive	inactive	inactive
CCO[Si](CCCS)(OCC)OCC	inactive	inactive	inactive	inactive	inactive		inactive	inactive	inactive	inactive	inactive		inactive	inactive	inactive	inactive	inactive	inactive	inactive	inactive
CCN(Cc1cccc(S(=O)(=O)O)c1)c1ccc(C(=C2C=CC(=[N+](CC)Cc3cccc(S(=O)(=O)O)c3)C=C2)c2ccc(O)cc2S(=O)(=O)[O-])cc1	33.1 µM (active)	inactive	inactive	inactive	inactive	24.8 µM (active)	24.8 µM (active)	11.1 µM (active)		inactive	inactive	inactive	inactive	inactive	inactive					
O=C(O)CCSSCCC(=O)O	inactive	inactive	inactive	inactive	inactive	inactive	inactive	inactive		inactive	inactive	inactive	inactive	inactive	inactive	inactive	inactive	inactive	inactive	
Nc1nc(Cl)nc2c1ncn2[C@H]1C[C@H](O)[C@@H](CO)O1	inactive	inactive	inactive	inactive	inactive	inactive	inactive	inactive	0.572 µM (active)					60.7 µM (active)		inactive		inactive	inactive	
